Reference: the supplement of paper PMC12636033
± gives the standard deviation of the averaged measurements. In all, about 33,000 sequences were measured (“E-score (rank enrichment, -0.5 to 0.5)”: median about -0.0068, highest 2% from about 0.24 on). Shown is part of a subset that was picked to be rich in the highest values.

These sequences were tested on muMax20 (Max(13-93) K31hArg/K57hArg, M65Nle) (assay: PBM 8-mer E-score (E-score (rank enrichment, -0.5 to 0.5)); higher = stronger preferential binding).
Method: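 Protein binding microarray (universal PBM chip covering all 10-mers in fixed probe flanks) with chemically synthesized human Max(13-93) bHLH-LZ analogs (not full-length Max) bearing noncanonical residues (hArg, Tha, Aib, Nle at 65) and aromatic Cys staples. Read-out per 8-mer (and its reverse complement): E-score (rank-based enrichment, -0.5 to 0.5) and Z-score of median probe intensity.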

| Sequence | PBM 8-mer E-score |
| --- | --- |
| CAATTCAA | 0.0283 ± 0.0014 |
| GATAGTCA | 0.117 ± 0.051 |
| AATGTATA | 0.279 ± 0.074 |
| CAACGGCC | -0.206 ± 0.059 |
| CAGTATGA | 0.138 ± 0.084 |
| AGAATACC | 0.142 ± 0.0044 |
| AACACGGG | 0.0469 ± 0.0099 |
| AATATGTA | 0.124 ± 0.0062 |
| TTATATAA | 0.274 ± 0.062 |
| ACAACCCC | 0.0696 ± 0.03 |
| ACACGTGT | 0.469 ± 0.029 |
| AAAAACGA | 0.297 ± 0.0076 |
| CGCAGAGA | -0.0723 ± 0.14 |
| CTATATAA | 0.165 ± 0.12 |
| ACATATTA | 0.241 ± 0.011 |
| ATCACACC | 0.12 ± 0.065 |
| CGTCTAGC | -0.0301 ± 0.083 |
| AATAACAA | 0.271 ± 0.0084 |
| CCTAGCCG | -0.253 ± 0.052 |
| GGATAATA | 0.0335 ± 0.0051 |
| CCTGCTGC | -0.107 ± 0.061 |
| CAAAACCC | 0.145 ± 0.0083 |

| Sequence | PBM 8-mer E-score |
| --- | --- |
| ATATTACA | 0.137 ± 0.011 |
| ACTGATGG | -0.0638 ± 0.09 |
| GGGCTAAC | -0.0713 ± 0.048 |
| AACATGTA | 0.256 ± 0.028 |
| AGTTGCAT | 0.287 ± 0.067 |
| ACGTGGCA | 0.256 ± 0.033 |
| GAGCACCC | -0.166 ± 0.061 |
| CAGGCAGA | -0.144 ± 0.036 |
| GTGGGCAA | 0.0632 ± 0.065 |
| CATAATGA | 0.0649 ± 0.033 |
| TAAACACA | 0.218 ± 0.043 |
| ATATATGG | 0.258 ± 0.028 |
| GCGTGGAC | 0.0607 ± 0.05 |
| CAAGATAA | 0.253 ± 0.064 |
| GGGGCCCC | -0.138 ± 0.039 |
| GTTTTCAA | 0.258 ± 0.079 |
| TACGTGAA | 0.144 ± 0.01 |
| ACTTCGGG | 0.0794 ± 0.099 |
| CTAAAGAA | 0.0925 ± 0.088 |
| GGGTAATA | 0.117 ± 0.078 |
| AAAAACGG | -0.048 ± 0.14 |
| AGGCCGGC | -0.211 ± 0.028 |

| Sequence | PBM 8-mer E-score |
| --- | --- |
| GGGAACGA | -0.0255 ± 0.026 |
| ATAGCAAC | 0.0478 ± 0.052 |
| GGAGAGCC | -0.211 ± 0.032 |
| AGCATTAG | 0.142 ± 0.042 |
| ATGTGTCC | 0.0398 ± 0.026 |
| AAATTATT | 0.2538 ± 0.0012 |
| ATATATTC | 0.201 ± 0.041 |
| CATACACA | 0.221 ± 0.047 |
| ATCTCCCA | 0.0498 ± 0.043 |
| CAAGCGCC | -0.192 ± 0.11 |
| CCTCGACA | -0.0844 ± 0.042 |
| ATTATATG | 0.251 ± 0.03 |
| CGACGGTC | -0.172 ± 0.15 |
| ATTGGATA | -0.0183 ± 0.031 |
| AAATCGAG | 0.0488 ± 0.046 |
| AACTGTAG | -0.00575 ± 0.073 |
| AAAGTATT | 0.221 ± 0.0025 |
| CAAAAACC | 0.237 ± 0.016 |
| AGACTGGG | -0.147 ± 0.064 |
| TAAAAAAA | 0.159 ± 0.11 |
| GATGTATA | 0.103 ± 0.14 |
| CCATGTCG | -0.0015 ± 0.13 |

| Sequence | PBM 8-mer E-score |
| --- | --- |
| CTCTCCCA | 0.00928 ± 0.07 |
| AGGCACAA | 0.00764 ± 0.053 |
| TATAAATA | 0.2587 ± 0.0014 |
| TATTTCAA | 0.257 ± 0.016 |
| ACCGGCTG | -0.257 ± 0.018 |
| AGCCGATG | -0.155 ± 0.04 |
| CCGGACCC | -0.294 ± 0.09 |
| GATCCAAC | -0.0916 ± 0.056 |
| CTAAATTA | 0.0189 ± 0.047 |
| GGCGGACA | -0.0909 ± 0.047 |
| ATCACATC | 0.00749 ± 0.048 |
| TTATAAAA | 0.235 ± 0.043 |
| GCCCACAC | 0.0523 ± 0.0056 |
| AGTGTGTC | -0.0164 ± 0.029 |
| ATTTAATA | 0.245 ± 0.097 |
| ATTTGAAA | 0.203 ± 0.025 |
| ATCAAAAG | 0.0605 ± 0.033 |
| ACATCATC | 0.166 ± 0.041 |
| ATATGTGC | 0.121 ± 0.056 |
| CCCGCGCA | -0.124 ± 0.031 |
| GCATTATA | 0.129 ± 0.031 |
